Among the test systems are DU-145 prostate; K-562 leukemia; MALME-3M melanoma; MDA-MB-231 breast; RXF 393 renal; SF-268 CNS; SF-295 CNS; SF-539 CNS; UACC-257 melanoma; M14 melanoma; HCT-15 colon; HT29 colon; SNB-75 CNS; SNB-19 CNS; U251 CNS; PC-3 prostate; SK-MEL-5 melanoma; UACC-62 melanoma; LOX IMVI melanoma; SK-MEL-28 melanoma.
Common to all, as to assay: NCI-60 one-dose screen, 48 h (100 = growth as untreated, 0 = no growth, -100 = all killed)
Settings in all cases: 10 µM unless noted

About 83,000 compounds went through this panel and 20% of them were active in at least one assay; those are over-represented in the sample as a whole.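 Cells were grown in 96-well plates and exposed to the test compound at a single concentration for 48 hours; results are reported as percent growth, with values below 10 considered active.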 A number with no mark means an inactive call. Activity calls are given as the source filed them.

`O=C(NCCNc1nccc(-c2c(-c3cccc(O)c3)nc3sccn23)n1)c1ccccc1O`: the growth with DU-145 prostate is 67.2%; in the assay on K-562 leukemia, 40.5%; in the assay with MALME-3M melanoma it was 14.6%; with MDA-MB-231 breast, 48.4%; in the assay on RXF 393 renal, 50.9%; in the assay with SF-268 CNS, 62.5%. Further, the growth was 46.4% with SF-295 CNS; 61.9% in the assay on SF-539 CNS; 14.8% in the assay on UACC-257 melanoma; 16.7% in the assay on M14 melanoma; 54.5% in the assay on HCT-15 colon; 49.2% in the assay with HT29 colon. Further, the growth with SNB-75 CNS is 40.6%; with SNB-19 CNS, 90.2%; with U251 CNS it was 61.6%; in the assay on PC-3 prostate, 51.1%; with SK-MEL-5 melanoma, 22.7%; in the assay on UACC-62 melanoma, 0.528% (active). The figures for the growth in the assay on LOX IMVI melanoma and in the assay on SK-MEL-28 melanoma were 33.5% and 41.4%, respectively.
As to `O=C1c2ccccc2OC=C(c2ccccc2)N1CCCCNc1ccc(F)cc1`, the growth in the assay on DU-145 prostate was 98.9%; with K-562 leukemia, 68.1%; with MALME-3M melanoma, 82.3%; in the assay on MDA-MB-231 breast, 74.9%; in the assay on RXF 393 renal, 97.9%; in the assay on SF-268 CNS, 78.3%. Further, the growth in the assay with SF-295 CNS is 86%; in the assay with SF-539 CNS, 100%; in the assay with UACC-257 melanoma it was 83.6%; in the assay on M14 melanoma it was 76.7%; in the assay with HCT-15 colon, 90.3%; in the assay with HT29 colon, 76.9%. For the same molecule, the growth in the assay with SNB-75 CNS is 90.7%; with SNB-19 CNS, 87.3%; with U251 CNS, 81.8%; in the assay with PC-3 prostate it was 47.2%; with SK-MEL-5 melanoma, 94.3%; in the assay on UACC-62 melanoma, 76.3%. Also, the values for the growth with LOX IMVI melanoma and with SK-MEL-28 melanoma were 86.1% and 104%, respectively.
Take `CCOC(=O)NNc1nncc2ccccc12`: the growth is 115% with DU-145 prostate; 81.9% with K-562 leukemia; 99.5% in the assay with MALME-3M melanoma; 101% with MDA-MB-231 breast; 109% in the assay with RXF 393 renal; 107% with SF-268 CNS. Besides, the growth in the assay on SF-295 CNS was 103%; in the assay with SF-539 CNS it was 108%; in the assay with UACC-257 melanoma it was 93.3%; in the assay on M14 melanoma it was 108%; in the assay on HCT-15 colon it was 101%; with HT29 colon, 104%. The growth was 120% in the assay on SNB-75 CNS; 99.2% with SNB-19 CNS; 97.2% in the assay with U251 CNS; 97.7% in the assay on PC-3 prostate; 105% with SK-MEL-5 melanoma; 101% in the assay on UACC-62 melanoma. Further, the growth in the assay with LOX IMVI melanoma is 90.8%; with SK-MEL-28 melanoma, 122%.
With `CN1CCN(CC(=O)N(C)c2ccc(N=C(c3ccccc3)c3c(O)[nH]c4ccc(C#N)cc34)cc2)CC1`, the growth with DU-145 prostate was 32.8%; in the assay with K-562 leukemia, 11%; in the assay with MALME-3M melanoma, 35.5%; in the assay on MDA-MB-231 breast it was 42.5%; in the assay with RXF 393 renal, 3.21% (active); in the assay with SF-268 CNS, 32%. Besides, the growth is 18.2% with SF-295 CNS; -20.2% (active) with SF-539 CNS; 78.5% with UACC-257 melanoma; 30.7% in the assay with M14 melanoma; 64.7% in the assay on HCT-15 colon; 10.7% with HT29 colon. For the same molecule, the growth in the assay with SNB-75 CNS was 3.45% (active); in the assay on SNB-19 CNS, 61.1%; with U251 CNS it was 35.8%; with PC-3 prostate, 36.4%; in the assay on SK-MEL-5 melanoma it was 25.8%; in the assay on UACC-62 melanoma it was 68.1%. For the same molecule, the growth is 13.2% in the assay with LOX IMVI melanoma and 53% with SK-MEL-28 melanoma.
As for `CCC(CC(C)C)Nc1ccc(NC(CC)CC(C)C)cc1` (stereo not given), the growth with DU-145 prostate is 103%; in the assay on K-562 leukemia, -4.28% (active); with MALME-3M melanoma, 97.7%; in the assay on MDA-MB-231 breast, 93.1%; in the assay on RXF 393 renal, 96.5%; in the assay on SF-268 CNS, 72.2%. The growth was 95.3% in the assay on SF-295 CNS; 107% with SF-539 CNS; 92.4% in the assay with UACC-257 melanoma; 99.4% in the assay with M14 melanoma; 92% in the assay on HCT-15 colon; 88.8% in the assay with HT29 colon. For the same molecule, the growth with SNB-75 CNS was 96.8%; with SNB-19 CNS, 97.8%; in the assay on U251 CNS, 75.3%; in the assay on PC-3 prostate, -11.1% (active); with SK-MEL-5 melanoma it was 95.4%; in the assay with UACC-62 melanoma, 89.3%. The growth with LOX IMVI melanoma was 83.4%; with SK-MEL-28 melanoma, 108%.
Turning to `Nc1nccc2c1ccn2-c1ccc(NC(=O)Nc2cccc(C(F)(F)F)c2)cc1`, the growth in the assay on DU-145 prostate was 96.7%; with K-562 leukemia, 81.5%; in the assay with MALME-3M melanoma it was 99.3%; with MDA-MB-231 breast, 72.9%; in the assay on RXF 393 renal, 97.8%; with SF-268 CNS, 96.3%. Besides, the growth in the assay on SF-295 CNS was 78.2%; in the assay on SF-539 CNS it was 86.1%; in the assay with UACC-257 melanoma it was 113%; in the assay with M14 melanoma, 91.5%; in the assay with HCT-15 colon, 90%; in the assay on HT29 colon, 96.1%. The growth in the assay on SNB-75 CNS was 89%; in the assay on SNB-19 CNS, 104%; in the assay with U251 CNS it was 80.5%; in the assay on PC-3 prostate, 70.5%; in the assay on SK-MEL-5 melanoma, 93.5%; in the assay on UACC-62 melanoma, 91.1%. Besides, the values for the growth in the assay on LOX IMVI melanoma and in the assay with SK-MEL-28 melanoma were 87.6% and 101%, respectively.
For `COC(=O)c1oc2c(C(=O)/C=C/c3ccc(OC)cc3)c(OCCN3CCOCC3)ccc2c1C`, the growth in the assay with DU-145 prostate is 1.8% (active); in the assay with K-562 leukemia, -37.3% (active); with MALME-3M melanoma it was -14.1% (active); with MDA-MB-231 breast, 3.21% (active); in the assay on RXF 393 renal it was -64.4% (active); in the assay on SF-268 CNS, 11.5%. Also, the growth is 18.3% in the assay with SF-295 CNS; -34% (active) in the assay with SF-539 CNS; 55.5% with UACC-257 melanoma; 11.5% with M14 melanoma; -57% (active) in the assay with HCT-15 colon; -20.4% (active) in the assay with HT29 colon. In addition, the growth in the assay with SNB-75 CNS was -26.8% (active); in the assay on SNB-19 CNS, -2.78% (active); in the assay with U251 CNS it was -81.7% (active); in the assay with PC-3 prostate it was 8.1% (active); in the assay with SK-MEL-5 melanoma it was -100% (active); with UACC-62 melanoma it was -0.039% (active). The growth with LOX IMVI melanoma was -85.3% (active); with SK-MEL-28 melanoma it was 4.47% (active).
`Cc1ncc(CO)c(C(=O)O)c1O`: the growth in the assay on DU-145 prostate is 102%; in the assay on K-562 leukemia it was 93%; in the assay with MALME-3M melanoma, 95.9%; with MDA-MB-231 breast it was 103%; with RXF 393 renal, 106%; in the assay on SF-268 CNS, 94.4%. Also, the growth was 100% in the assay with SF-295 CNS; 96.6% with SF-539 CNS; 107% with UACC-257 melanoma; 93.7% with M14 melanoma; 105% with HCT-15 colon; 89.1% in the assay with HT29 colon. Besides, the growth is 93.4% in the assay with SNB-75 CNS; 107% in the assay with SNB-19 CNS; 98.8% in the assay with U251 CNS; 88.5% in the assay with PC-3 prostate; 103% with SK-MEL-5 melanoma; 97% in the assay on UACC-62 melanoma. For the same molecule, the growth in the assay on LOX IMVI melanoma and with SK-MEL-28 melanoma was 102% throughout.

The values are drawn from PubChem BioAssay (NCI).
